Reference: the supplement of paper PMC10849652
Of roughly 7,900 targets only a part is listed; those with a hit were picked by preference. About 0.6% of all pairs of compound and target were hits. Unmarked numbers belong to inactive results.

Legend:
Test in all cases: log2 fold change, soluble protein after heating vs DMSO (PISA); higher = thermal stabilisation; K562 cells, 10 uM, 30 min; active = over 0.2 and 3.5 SD of the protein, either way, in both replicates (recomputed)
erlotinib = compound: C#Cc1cccc(Nc2ncnc3cc(OCCOC)c(OCCOC)cc23)c1 [erlotinib]
Method in brief: (§1)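 Thermal stability values are relative to control samples and come from duplicates. They are expressed as log2 fold changes. For measurement, K562 cells (2×10^6 cells/mL) received 10 μM compound for 30 min, and aliquots were heated for 3 min over 48°C-58°C, pooled, and extracted at 4°C in PBS with 0.5% NP-40. Soluble protein, the supernatant after 21,000xg for 90 min, was quantified by TMTpro 16plex LC-MS/MS with equalised channel sums.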

[1] = compound: C/C(=N\NC(=O)C1=CC(=CC=C1)S(=O)(=O)N2CCOCC2)/C3=C(C=CC(=C3)Cl)O
Method in brief: as §1

[2] = compound: C1=CC(=C(C=C1Cl)C2=NC3=NC=CN=C3C(=N2)NC4=CC=NC=C4)F
Method in brief: as §1

[3] = compound: C1=CC(=CC=C1C2=NC3=C(N2)C=C(C=C3)C(=O)N)OC4=CC=C(C=C4)Cl
Method in brief: as §1

[4] = compound: C1=CC2=C(C=CC(=C2)/C=C\3/C(=O)NC(=NCC4=CC=CS4)S3)N=C1
Method in brief: as §1

[5] = compound: C1=CC2=NC=CN=C2C=C1/C=C/3\C(=O)NC(=O)S3
Method in brief: as §1

[6] = compound: C1=CC=C(C=C1)C2=NC(=C(N2)C3=CC=NC=C3)C4=CC(=C(C=C4)Cl)O
Method in brief: as §1

[7] = compound: C1=CC=C2C(=C1)C3=NNC4=CC=CC(=C43)C2=O
Method in brief: as §1

[8] = compound: C1CCN(C1)C(=O)NC2=CC=CC(=C2)NC3=NC=C(C(=N3)NCCC4=CN=CN4)Br
Method in brief: as §1

[9] = compound: C1CN(CCC1(CC2=CC=C(C=C2)Cl)N)C3=NC=NC4=C3C=CN4
Method in brief: as §1

IRAK-1-4 Inhibitor I = compound: C1COCCN1CCN2C3=CC=CC=C3N=C2NC(=O)C4=CC(=CC=C4)[N+](=O)[O-] [IRAK-1-4 Inhibitor I]
Method in brief: as §1

ibrutinib = compound: C=CC(=O)N1CCC[C@@H](n2nc(-c3ccc(Oc4ccccc4)cc3)c3c(N)ncnc32)C1 [ibrutinib]
Method in brief: as §1

[10] = compound: CC(=O)c1cnc2ccc(-c3cc(Cl)c(O)c(Cl)c3)nc2c1N[C@H]1CC[C@H](CN(C)C)CC1
Method in brief: as §1

ralimetinib = compound: CC(C)(C)Cn1c(N)nc2ccc(-c3[nH]c(C(C)(C)C)nc3-c3ccc(F)cc3)nc21 [ralimetinib]
Method in brief: as §1

[11] = compound: CC(C)(O)CC(=O)NCCn1ccc2ncnc(Nc3ccc(Oc4cccc(C(F)(F)F)c4)c(Cl)c3)c21
Method in brief: as §1

[12] = compound: CC(C)C1=C2N=C(C=C(N2N=C1)NCC3=CC=CC=C3)NCCCCCCN
Method in brief: as §1

[13] = compound: CC(C)C[C@@H](C=O)NC(=O)[C@H](CC(C)C)NC(=O)[C@H](CC(C)C)NC(=O)OCc1ccccc1
Method in brief: as §1

pinometostat = compound: CC(C)N(C[C@H]1O[C@@H](n2cnc3c(N)ncnc32)[C@H](O)[C@@H]1O)[C@H]1C[C@@H](CCc2nc3cc(C(C)(C)C)ccc3[nH]2)C1 [pinometostat]
Method in brief: as §1

[14] = compound: CC1=C(C(CC(=O)N1)C2=CC=C(C=C2)C(F)(F)F)C(=O)NC3=C(C=C4C(=C3)C=NN4)F
Method in brief: as §1

[15] = compound: CC1=C(C2=C(C=C1)C(=O)C3=CC=CC=C3N2CCCN)C
Method in brief: as §1

Sequence of UniProt A6NHR9 (A6NHR9 whole entry, looked up): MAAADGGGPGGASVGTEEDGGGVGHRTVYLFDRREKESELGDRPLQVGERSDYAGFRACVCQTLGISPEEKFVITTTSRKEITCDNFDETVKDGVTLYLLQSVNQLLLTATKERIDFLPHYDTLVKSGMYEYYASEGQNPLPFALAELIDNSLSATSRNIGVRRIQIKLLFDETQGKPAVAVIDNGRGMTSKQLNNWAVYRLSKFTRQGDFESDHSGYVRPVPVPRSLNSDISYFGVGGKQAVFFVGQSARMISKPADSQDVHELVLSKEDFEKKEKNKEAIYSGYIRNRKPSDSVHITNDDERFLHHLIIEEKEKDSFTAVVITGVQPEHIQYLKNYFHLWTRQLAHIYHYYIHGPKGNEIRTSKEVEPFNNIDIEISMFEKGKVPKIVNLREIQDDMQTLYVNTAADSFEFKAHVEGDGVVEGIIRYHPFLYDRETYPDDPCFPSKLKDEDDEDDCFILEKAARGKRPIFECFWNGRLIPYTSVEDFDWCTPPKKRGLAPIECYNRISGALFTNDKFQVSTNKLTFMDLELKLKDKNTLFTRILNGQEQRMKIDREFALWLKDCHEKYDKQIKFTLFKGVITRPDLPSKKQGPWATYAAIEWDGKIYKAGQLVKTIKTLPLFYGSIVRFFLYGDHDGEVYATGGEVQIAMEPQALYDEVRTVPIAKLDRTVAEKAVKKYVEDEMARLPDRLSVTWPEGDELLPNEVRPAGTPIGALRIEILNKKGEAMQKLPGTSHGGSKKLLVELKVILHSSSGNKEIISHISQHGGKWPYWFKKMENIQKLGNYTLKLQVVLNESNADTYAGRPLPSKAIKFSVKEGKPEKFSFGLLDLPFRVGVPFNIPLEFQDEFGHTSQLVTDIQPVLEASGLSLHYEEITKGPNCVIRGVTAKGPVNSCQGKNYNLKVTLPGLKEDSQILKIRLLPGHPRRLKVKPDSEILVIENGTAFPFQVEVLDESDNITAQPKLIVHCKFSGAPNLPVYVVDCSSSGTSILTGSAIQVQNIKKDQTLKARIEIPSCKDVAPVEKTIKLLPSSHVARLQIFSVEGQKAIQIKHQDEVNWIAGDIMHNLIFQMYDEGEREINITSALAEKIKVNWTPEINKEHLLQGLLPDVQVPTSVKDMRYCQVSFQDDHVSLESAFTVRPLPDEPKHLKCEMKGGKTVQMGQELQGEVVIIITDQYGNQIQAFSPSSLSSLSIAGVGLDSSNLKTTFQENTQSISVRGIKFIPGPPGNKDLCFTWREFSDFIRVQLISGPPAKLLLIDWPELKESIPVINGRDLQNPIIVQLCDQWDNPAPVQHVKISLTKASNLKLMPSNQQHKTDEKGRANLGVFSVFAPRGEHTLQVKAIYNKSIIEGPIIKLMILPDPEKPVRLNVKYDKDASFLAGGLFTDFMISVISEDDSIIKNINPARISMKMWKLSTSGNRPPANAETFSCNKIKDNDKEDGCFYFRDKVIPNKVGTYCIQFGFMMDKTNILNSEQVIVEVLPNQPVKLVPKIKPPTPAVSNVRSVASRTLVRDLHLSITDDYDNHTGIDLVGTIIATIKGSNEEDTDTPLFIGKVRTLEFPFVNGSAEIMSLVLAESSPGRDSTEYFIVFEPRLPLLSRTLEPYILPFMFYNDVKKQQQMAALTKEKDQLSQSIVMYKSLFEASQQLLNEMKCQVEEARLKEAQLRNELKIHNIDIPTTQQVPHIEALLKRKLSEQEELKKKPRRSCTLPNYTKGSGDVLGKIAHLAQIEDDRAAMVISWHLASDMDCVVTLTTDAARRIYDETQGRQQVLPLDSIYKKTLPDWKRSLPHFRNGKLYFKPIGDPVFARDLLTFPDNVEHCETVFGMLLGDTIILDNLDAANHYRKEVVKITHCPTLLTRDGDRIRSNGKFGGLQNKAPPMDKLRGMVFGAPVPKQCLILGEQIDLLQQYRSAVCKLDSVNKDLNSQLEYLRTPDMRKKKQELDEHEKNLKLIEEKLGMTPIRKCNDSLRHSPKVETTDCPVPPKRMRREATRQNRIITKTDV
Sequence of UniProt P53597 (P53597 whole entry, looked up): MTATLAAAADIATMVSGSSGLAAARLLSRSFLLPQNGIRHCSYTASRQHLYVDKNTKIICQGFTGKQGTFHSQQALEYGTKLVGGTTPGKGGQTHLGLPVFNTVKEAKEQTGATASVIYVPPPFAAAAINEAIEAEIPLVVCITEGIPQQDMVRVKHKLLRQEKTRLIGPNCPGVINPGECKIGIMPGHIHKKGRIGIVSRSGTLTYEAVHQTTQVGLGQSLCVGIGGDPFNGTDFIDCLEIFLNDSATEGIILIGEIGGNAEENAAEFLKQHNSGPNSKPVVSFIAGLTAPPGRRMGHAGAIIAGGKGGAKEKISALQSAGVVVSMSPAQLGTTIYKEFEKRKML
Sequence of UniProt Q15796 (Q15796 whole entry, looked up): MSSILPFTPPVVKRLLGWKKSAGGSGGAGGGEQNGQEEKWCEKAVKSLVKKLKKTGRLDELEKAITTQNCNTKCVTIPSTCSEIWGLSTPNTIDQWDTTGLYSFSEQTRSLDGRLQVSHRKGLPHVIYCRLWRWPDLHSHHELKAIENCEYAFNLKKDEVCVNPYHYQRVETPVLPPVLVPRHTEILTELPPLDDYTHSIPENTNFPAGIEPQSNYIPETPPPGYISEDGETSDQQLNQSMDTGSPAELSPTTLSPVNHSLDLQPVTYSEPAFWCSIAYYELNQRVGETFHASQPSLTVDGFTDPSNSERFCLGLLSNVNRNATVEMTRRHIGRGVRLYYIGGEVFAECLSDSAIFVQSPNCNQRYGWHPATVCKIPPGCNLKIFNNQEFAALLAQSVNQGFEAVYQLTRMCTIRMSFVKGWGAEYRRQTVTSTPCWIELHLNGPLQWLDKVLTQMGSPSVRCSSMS
Sequence of UniProt Q8N357 (Q8N357 whole entry, looked up): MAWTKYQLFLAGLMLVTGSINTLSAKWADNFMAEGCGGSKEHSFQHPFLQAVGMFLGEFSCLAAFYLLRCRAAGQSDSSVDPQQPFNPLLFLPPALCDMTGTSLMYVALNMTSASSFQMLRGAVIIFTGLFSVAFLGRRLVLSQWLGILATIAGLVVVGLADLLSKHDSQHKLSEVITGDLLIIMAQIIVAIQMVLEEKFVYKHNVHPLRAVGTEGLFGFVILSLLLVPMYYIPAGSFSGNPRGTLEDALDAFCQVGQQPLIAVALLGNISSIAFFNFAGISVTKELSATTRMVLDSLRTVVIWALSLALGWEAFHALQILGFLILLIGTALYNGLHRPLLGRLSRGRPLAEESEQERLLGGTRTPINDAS
Sequence of UniProt Q86UE8 (Q86UE8 whole entry, looked up): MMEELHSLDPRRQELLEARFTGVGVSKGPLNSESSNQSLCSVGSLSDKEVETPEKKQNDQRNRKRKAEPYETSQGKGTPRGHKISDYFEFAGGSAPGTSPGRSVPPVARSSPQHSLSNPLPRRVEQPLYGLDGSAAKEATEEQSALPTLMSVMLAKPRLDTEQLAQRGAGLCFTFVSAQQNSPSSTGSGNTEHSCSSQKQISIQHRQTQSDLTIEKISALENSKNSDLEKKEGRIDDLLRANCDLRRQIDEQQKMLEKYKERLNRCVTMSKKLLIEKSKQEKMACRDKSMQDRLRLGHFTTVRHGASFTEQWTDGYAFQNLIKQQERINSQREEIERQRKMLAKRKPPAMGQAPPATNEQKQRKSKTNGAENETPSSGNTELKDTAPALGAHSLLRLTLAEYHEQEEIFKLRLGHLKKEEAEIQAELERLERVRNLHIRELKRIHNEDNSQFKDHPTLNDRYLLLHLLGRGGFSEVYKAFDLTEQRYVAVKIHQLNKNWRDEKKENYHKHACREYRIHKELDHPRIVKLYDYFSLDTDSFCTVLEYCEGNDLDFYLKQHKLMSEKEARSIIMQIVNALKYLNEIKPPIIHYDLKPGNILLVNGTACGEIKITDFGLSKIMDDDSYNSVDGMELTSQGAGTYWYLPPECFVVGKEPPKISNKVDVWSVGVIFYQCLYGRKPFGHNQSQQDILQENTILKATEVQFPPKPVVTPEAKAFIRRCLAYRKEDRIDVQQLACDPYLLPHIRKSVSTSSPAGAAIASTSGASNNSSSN
Sequence of UniProt P12931 (P12931 whole entry, looked up): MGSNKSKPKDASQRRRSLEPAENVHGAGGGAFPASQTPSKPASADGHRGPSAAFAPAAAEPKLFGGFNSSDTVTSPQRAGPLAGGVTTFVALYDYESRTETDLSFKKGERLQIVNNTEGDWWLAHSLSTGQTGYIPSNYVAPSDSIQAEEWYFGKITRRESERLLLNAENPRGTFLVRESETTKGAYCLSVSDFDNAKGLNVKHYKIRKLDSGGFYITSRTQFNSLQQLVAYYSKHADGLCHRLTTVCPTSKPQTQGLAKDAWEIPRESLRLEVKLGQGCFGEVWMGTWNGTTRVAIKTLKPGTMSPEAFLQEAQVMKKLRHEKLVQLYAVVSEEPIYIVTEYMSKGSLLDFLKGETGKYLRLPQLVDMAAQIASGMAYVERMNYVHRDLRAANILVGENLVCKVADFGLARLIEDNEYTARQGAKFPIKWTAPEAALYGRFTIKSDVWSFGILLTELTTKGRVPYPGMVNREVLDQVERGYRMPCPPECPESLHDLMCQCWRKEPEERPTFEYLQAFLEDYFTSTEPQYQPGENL
Sequence of UniProt P78382 (P78382 whole entry, looked up): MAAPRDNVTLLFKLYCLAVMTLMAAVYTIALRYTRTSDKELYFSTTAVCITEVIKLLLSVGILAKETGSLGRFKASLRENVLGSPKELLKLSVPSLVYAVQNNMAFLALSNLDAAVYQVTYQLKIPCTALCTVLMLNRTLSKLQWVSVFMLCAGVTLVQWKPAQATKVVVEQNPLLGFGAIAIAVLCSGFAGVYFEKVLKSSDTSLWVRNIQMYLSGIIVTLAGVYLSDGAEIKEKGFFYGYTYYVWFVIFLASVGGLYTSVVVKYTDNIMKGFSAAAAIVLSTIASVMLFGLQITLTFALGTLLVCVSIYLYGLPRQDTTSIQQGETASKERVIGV

| Target | log2 fold change (erlotinib) | log2 fold change [1] | log2 fold change [2] | log2 fold change [3] | log2 fold change [4] | log2 fold change [5] | log2 fold change [6] | log2 fold change [7] | log2 fold change [8] | log2 fold change [9] | log2 fold change (IRAK-1-4 Inhibitor I) | log2 fold change (ibrutinib) | log2 fold change [10] | log2 fold change (ralimetinib) | log2 fold change [11] | log2 fold change [12] | log2 fold change [13] | log2 fold change (pinometostat) | log2 fold change [14] | log2 fold change [15] |
| --- | --- | --- | --- | --- | --- | --- | --- | --- | --- | --- | --- | --- | --- | --- | --- | --- | --- | --- | --- | --- |
| STK25 (UniProt O00506) | 0.081 | 0.011 | 0.062 | -0.009 | 0.021 | 0.041 | -0.025 | -0.007 | 0.026 | 0.011 | 0.051 | -0.067 | 0 | 0.015 | -0.039 | -0.02 | 0.066 | 0.034 | -0.015 | 0.08 |
| SNW1 (UniProt Q13573) | -0.047 | -0.028 | -0.029 | 0.036 | -0.015 | 0.045 | -0.051 | -0.001 | 0.001 | 0.002 | 0.004 | 0.024 | 0.197 | 0.021 | 0.024 | 0.149 | 0.075 | -0.008 | -0.015 | 0.23 (active) |
| SMAD2 (UniProt Q15796) | 0.061 | 0.087 | -0.065 | 0.04 | 0.069 | -0.004 | -0.05 | -0.045 | -0.034 | 0.019 | -0.145 | 0.05 | -0.091 | -0.069 | -0.088 | -0.015 | 0.124 | -0.125 | -0.192 | 0.079 |
| SUPT5H (UniProt O00267) | 0.05 | 0.084 | 0.065 | 0.011 | 0.017 | 0.021 | 0.02 | 0.006 | -0.017 | 0.011 | -0.009 | -0.068 | 0.066 | -0.009 | -0.065 | -0.046 | 0.013 | -0.017 | -0.035 | -0.08 |
| SLC35A1 (UniProt P78382) | 0.014 | -0.126 | 0.05 | -0.008 | 0.082 | -0.017 | -0.043 | -0.061 | -0.052 | 0.077 | -0.057 | 0.119 | -0.027 | -0.049 | -0.056 | 0.066 | 0.007 | -0.055 | 0.059 | 0.138 |
| SMCHD1 (UniProt A6NHR9) | 0.006 | 0.171 | -0.272 | 0.043 | 0.325 | 0.046 | -0.007 | -0.422 | -0.153 | -0.564 (active) | -0.268 | -0.007 | -0.344 | 0.108 | 0.068 | -0.067 | 0.038 | 0.092 | -0.08 | 0.406 |
| SUCLG1 (UniProt P53597) | 0.033 | 0.027 | 0.052 | -0.004 | 0.012 | -0.017 | 0.061 | -0.017 | 0.021 | 0.034 | 0.048 | 0.01 | -0.018 | -0.039 | -0.07 | -0.058 | -0.01 | -0.04 | -0.017 | 0.053 |
| SRC isoform 2 (UniProt P12931) | -0.014 | -0.034 | -0.006 | 0.153 | 0.088 | 0.022 | 0.036 | -0.049 | -0.073 | -0.025 | -0.018 |  | -0.251 | -0.136 | -0.22 | 0.159 | 0.05 | 0.087 | 0.067 | 0.02 |
| SRSF9 (UniProt Q13242) | -0.084 | -0.4 | -0.721 (active) | 0.138 | -0.211 | 0.052 | -0.087 | -0.229 |  |  | -0.094 | 0.106 | -0.13 | 0.199 | 0.219 | 0.019 | 0.171 | 0.29 | -0.011 |  |
| SLC35F6 (UniProt Q8N357) | 0.12 | -0.078 | -0.008 | -0.067 | -0.013 | -0.047 | 0.417 (active) | -0.024 | -0.057 | 0.122 |  | -0.002 | -0.016 | -0.18 | 0.061 | -0.22 | 0.319 |  | -0.177 | 0.078 |
| SLC27A4 (UniProt Q6P1M0) | 0.039 | 0.013 | -0.023 | 0.032 | 0.082 | -0.02 | 0.002 | 0.061 | -0.017 | 0.062 | -0.042 | 0.022 | -0.034 | 0.003 | 0.072 | -0.11 | -0.044 | 0.039 | 0.047 | 0.104 |
| SLC25A38 (UniProt Q96DW6) | 0.007 | -0.001 | -0.023 | -0.036 | 0.129 | 0.054 | 0.023 | 0.005 | -0.005 | 0.055 | 0.005 | -0.001 | 0.003 | -0.053 | 0.035 | 0.049 | -0.018 | -0.03 | 0.012 | 0.01 |
| TLK2 isoform 2 (UniProt Q86UE8) | 0 | 0.008 | 0.04 | 0.074 | -0.041 | -0.016 | 0.064 | 0 | 0.017 | -0.048 | 0.035 | -0.011 | -0.144 | -0.003 | -0.077 | 0.011 | 0.025 | -0.004 | -0.015 | 0.282 (active) |
